HT1080 IDH1KD tx: toxicity to HT-1080 IDH1 knockdown cells (counter line); HT-1080 IDH1 knockdown viability, ATP luminescence, 48 h; Potency, µM (titrated, usually from 46.1 µM), for inactives: at the top dose activity, negative = toxicity, hits mostly cytotoxic; hit rate 2% among 360,000; AID 686971;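 also: potency is read from the fitted curve at half-maximal effect; 0% = DMSO wells and -100% = cell-free medium wells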
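Cytotoxicity counter-line: IDH1KD HT-1080, 48 h, CellTiter-Glo. Curves classed by r2, magnitude and activity.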
IL-1B inflam inh: inflammasome signaling inhibition, IL-1 beta readout; THP-1 LPS/ATP IL-1B secretion, AlphaLISA, 16 h; hits give low values; activity change, % at 57.5 µM; hit rate 4.7% among 360,000; AID 743279; in the data active = activity change below about -50%; inconclusive = mostly about -30% to -49%
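THP-1 cells pretreated 1 hr with compounds (up to 57.5 uM final), then stimulated with LPS (250 ng/mL final) plus ATP (1.25 mM final); secreted IL-1B measured by AlphaLISA after 16 hr, decreased signal indicating inhibition.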
TDP1 cell noCPT: qHTS for Inhibitors of human tyrosyl-DNA phosphodiesterase 1 (TDP1): qHTS in cells in absence of CPT. DT40 Tdp1-/- hTDP1 cells, no CPT, ATP luminescence, 48 h. Potency, µM (highest dose often 46.2 µM), inactives show at the highest dose activity change, negative = growth inhibition, hits mostly inhibitors. hit rate 15% among 420,000; also: potency is read from the fitted curve at half-maximal effect; nearly all actives have a fitted effect of over 55% in size
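Growth kinetics read by CellTiter-Glo luminescence after ≥48 hr at 37 °C. Cells: DT40 Tdp1-/- stably carrying human TDP1, 400 per well, compound exposure in the absence of CPT (DMSO vehicle).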
DT40 TDP1 CPT: growth inhibition of DT40 Tdp1-/-;hTDP1 cells with camptothecin (screen for TDP1 inhibitors); hit rate 12% among 420,000; Potency, µM (top dose mostly 46.2 µM), inactives show at the top dose activity change, negative = growth inhibition, actives largely listed as inhibitors; chicken DT40 Tdp1-/-;hTDP1 cells + 20 nM CPT, ATP luminescence, 48 h; also: potency is read from the fitted curve at half-maximal effect; nearly all actives have a fitted effect of over 55% in size
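Chicken DT40 Tdp1-/- cells stably complemented with human TDP1 were seeded at 400 cells/well in medium containing 20 nM camptothecin, exposed to pin-transferred compounds, and grown at 37 °C for at least 48 hr. Viability was read as ATP luminescence.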
HT1080NT lethal: kills 2HG-producing HT-1080-NT fibrosarcoma cells; HT-1080-NT fibrosarcoma viability, CellTiter-Glo ATP luminescence, 48 h; hit rate 1.6% among 360,000; Potency, µM (doses to about 46.1 µM), for inactives: at the top dose activity, negative = less viability, actives largely listed as cytotoxic;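 also: NT is the 2HG producing partner of a matched IDH1 knockdown line; potency is read from the fitted curve at half-maximal effect; 0% = DMSO-treated cells and -100% = media-only wells without cells; nearly all actives have a fitted effect of over 55% in size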
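Read-out is CellTiter-Glo luminescence after 10 minutes at room temperature, following 48 hours' compound treatment of HT-1080-NT cells (750 cells/well, RPMI, 5% FBS, 37 degrees C).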
uPA surface inh: inhibitors of cell surface uPA generation; cell surface uPA generation assay, qHTS; Potency, µM (titrated, usually from 38.3 µM), for the others: at the top dose activity change, negative = inhibition, most hits filed as inhibitors; hit rate 0.31% among 330,000; AID 540303; active = well fitted inhibition curve with a large enough effect; inconclusive = small, poorly fitted or top-dose-only effect; inactive = no such curve, though single readings can be large or run the other way; tested in mouse RAW 264.7 cells; also: potency is read from the fitted curve at half-maximal effect; nearly all actives have a fitted effect of over 55% in size
* = called active by the depositor; [ ] = remark or other dose. Most compounds without a hit are left out; they make up all but 19% or so of the library. Unless noted, calls follow the shape of the dose curve; as a rule, active = well fitted curve in the direction sought with a large enough effect; inconclusive = small, poorly fitted or top-dose-only effect, or another doubt; inactive = no such curve, though single readings can be large; an effect the other way counts as inactive or inconclusive. Unless noted, % is scaled to controls: 0 for no effect and ±100 for the full control effect.

Results for Cc1ccc(C2c3c(oc4ccccc4c3=O)C(=O)N2c2nnc(C)s2)cc1 (centres undefined) ?
TDP1 cell noCPT: 21µM*; DT40 TDP1 CPT: 13µM*

Results for C/C(N)=C(/C#N)C(=O)CSc1nc2ccccc2c(=O)n1-c1ccccc1C ?
HT1080 IDH1KD tx: -10%; IL-1B inflam inh: 47; TDP1 cell noCPT: inconclusive; DT40 TDP1 CPT: inconclusive; HT1080NT lethal: 0%; uPA surface inh: -22%

Results for CN(Cc1ccc(Cl)cc1Cl)C(=O)c1cccc(S(=O)(=O)N2CCN(c3ccccc3)CC2)c1 ?
HT1080 IDH1KD tx: -15%; IL-1B inflam inh: inconclusive; TDP1 cell noCPT: 16µM*; DT40 TDP1 CPT: 26µM*; HT1080NT lethal: -2%; uPA surface inh: -6%

Results for Cc1ccc(C)c(Cn2nnc3c(=O)[nH]c(C4CCN(C(=O)c5ccco5)CC4)nc32)c1 ?
HT1080 IDH1KD tx: -3%; IL-1B inflam inh: -6; TDP1 cell noCPT: inconclusive; DT40 TDP1 CPT: 21µM*; HT1080NT lethal: -8%; uPA surface inh: -2%

How did Nc1cc(S(=O)(=O)N2CCOCC2)ccc1N1CCCCC1 do in these assays?
HT1080 IDH1KD tx: -13%; IL-1B inflam inh: -8; TDP1 cell noCPT: inconclusive; DT40 TDP1 CPT: 23µM*; HT1080NT lethal: 0%; uPA surface inh: -5%

What do the screens show for `COC(=O)CSc1cc(C)nc2ccc(OC)cc12`?
HT1080 IDH1KD tx: 4%; IL-1B inflam inh: 22; TDP1 cell noCPT: -11%; DT40 TDP1 CPT: -4%; HT1080NT lethal: 19%; uPA surface inh: 3%

What do the screens show for `COc1nc(OC)nc(N2CCC(C(=O)NCc3ccco3)CC2)n1`?
HT1080 IDH1KD tx: 4%; IL-1B inflam inh: 1; TDP1 cell noCPT: -1%; DT40 TDP1 CPT: -25%; HT1080NT lethal: -3%

How did CC1Cc2cc(S(=O)(=O)N3CCCCC3C)ccc2N1C(=O)C1CCC1 (centres undefined) do in these assays?
HT1080 IDH1KD tx: -1%; IL-1B inflam inh: 10; TDP1 cell noCPT: inconclusive; DT40 TDP1 CPT: inconclusive; HT1080NT lethal: inconclusive; uPA surface inh: -8%

How did Cc1sc(-c2cc3ccccc3oc2=O)nc1-c1ccc(Cl)cc1 do in these assays?
TDP1 cell noCPT: -8%; DT40 TDP1 CPT: 16%

How did COc1ccc2c(C)cc(=O)oc2c1 do in these assays?
HT1080 IDH1KD tx: 5%; IL-1B inflam inh: -19; TDP1 cell noCPT: -8%; DT40 TDP1 CPT: 3%; HT1080NT lethal: 27%; uPA surface inh: -6%

How did Cc1cccc(NS(=O)(=O)c2ccc3c(c2)C(C)(C)C(=O)N3C)c1 do in these assays?
TDP1 cell noCPT: -29%; DT40 TDP1 CPT: inconclusive

What do the screens show for `CCCn1c2ccc(F)cc2c2nnc(SCCN3CCOCC3)nc21`?
HT1080 IDH1KD tx: inconclusive; IL-1B inflam inh: 2; TDP1 cell noCPT: inconclusive; DT40 TDP1 CPT: 18µM*; HT1080NT lethal: -16%; uPA surface inh: -15%

How did CCN(C(=O)Nc1cccc(Cl)c1)c1ccccc1 do in these assays?
HT1080 IDH1KD tx: 13%; IL-1B inflam inh: -8; TDP1 cell noCPT: -17%; DT40 TDP1 CPT: -8%; HT1080NT lethal: 0%; uPA surface inh: -1%

What do the screens show for `CC1=CN2C(=N)/C(=C/c3ccc(C)o3)C(=O)N=C2S1`?
HT1080 IDH1KD tx: 0%; IL-1B inflam inh: 11; TDP1 cell noCPT: -5%; DT40 TDP1 CPT: 2%; HT1080NT lethal: 3%; uPA surface inh: 10%

What do the screens show for `CCOc1ccccc1NC(=O)C(CC(C)C)NS(=O)(=O)c1ccc2c(c1)CCN2C(C)=O` (centres undefined)?
TDP1 cell noCPT: -16%; DT40 TDP1 CPT: inconclusive

Results for OC(COCc1cccs1)CN1CCN(c2cccc(C(F)(F)F)c2)CC1 (centres undefined) ?
HT1080 IDH1KD tx: 6%; IL-1B inflam inh: inactive; TDP1 cell noCPT: 21µM*; DT40 TDP1 CPT: 18µM*; HT1080NT lethal: 4%; uPA surface inh: 5%

How did CCN1CCN(c2ccc(S(=O)(=O)N3CCOCC3)cc2NC(=O)CC(C)C)CC1 do in these assays?
HT1080 IDH1KD tx: -11%; IL-1B inflam inh: 6; TDP1 cell noCPT: 4%; DT40 TDP1 CPT: 3%; HT1080NT lethal: 6%; uPA surface inh: -5%

How did Cc1ccc2ccccc2c1NC(=O)CNCc1ccccc1 do in these assays?
HT1080 IDH1KD tx: -1%; IL-1B inflam inh: 25; TDP1 cell noCPT: inconclusive; DT40 TDP1 CPT: -8%; HT1080NT lethal: -12%

How did CCOCCc1nn2c(=O)cc(COC(=O)c3ccc(NC(=O)C(C)(C)C)cc3)nc2s1 do in these assays?
TDP1 cell noCPT: 13µM*; DT40 TDP1 CPT: 16µM*

Results for CCC1(c2ccc(F)cc2)NC(=O)N(CC(=O)Nc2cc(C)on2)C1=O (centres undefined) ?
HT1080 IDH1KD tx: 1%; IL-1B inflam inh: 24; TDP1 cell noCPT: 1%; DT40 TDP1 CPT: -14%; HT1080NT lethal: 1%; uPA surface inh: -30%

What do the screens show for `CCCC(C(=O)Nc1ccc(S(=O)(=O)N2CCOCC2)cc1)c1ccccc1` (centres undefined)?
HT1080 IDH1KD tx: inconclusive; IL-1B inflam inh: inconclusive; TDP1 cell noCPT: inconclusive; DT40 TDP1 CPT: inconclusive; HT1080NT lethal: 1%[9.24 µM]; uPA surface inh: inconclusive

Results for COc1cc(-c2nnc(SCC(=O)N3c4ccccc4Sc4ccccc43)o2)cc(OC)c1OC ?
HT1080 IDH1KD tx: 13%; IL-1B inflam inh: -3; TDP1 cell noCPT: 8.2µM*; DT40 TDP1 CPT: inconclusive; HT1080NT lethal: 11%; uPA surface inh: 0%

What do the screens show for `Cc1ccc(S(=O)(=O)c2cn(Cc3ccc(F)cc3)c3cc(F)c(F)cc3c2=O)cc1`?
TDP1 cell noCPT: 1%; DT40 TDP1 CPT: 0%

What do the screens show for `CCCCOCCCNC(=O)C[C@@H]1C[C@@]2(C(=O)OCC)CCC=C2N(CCC2=CCCCC2)C1=O`?
HT1080 IDH1KD tx: -26%; IL-1B inflam inh: 0; TDP1 cell noCPT: inconclusive; DT40 TDP1 CPT: inconclusive; HT1080NT lethal: -2%

Results for Cc1ccc(CNC(=O)c2ccc(N3CCC4(CC3)CC(c3cccc(Br)c3)=NO4)c(N)c2)cc1 ?
HT1080 IDH1KD tx: 0%; IL-1B inflam inh: 19; TDP1 cell noCPT: 5.8µM*; DT40 TDP1 CPT: 6.5µM*; HT1080NT lethal: -6%; uPA surface inh: -6%

Results for CC1CCN(S(=O)(=O)c2ccc3c(ccn3CCC(=O)NCc3ccccc3F)c2)CC1 ?
TDP1 cell noCPT: inconclusive; DT40 TDP1 CPT: 16µM*

Results for Nc1cc(C(F)(F)F)ccc1OCC1CCCO1 (centres undefined) ?
HT1080 IDH1KD tx: 10%; IL-1B inflam inh: -1; TDP1 cell noCPT: -2%; DT40 TDP1 CPT: -5%; HT1080NT lethal: 11%; uPA surface inh: 6%

What do the screens show for `CC1(C)C=Cc2c(ccc3c2OC[C@H](c2ccc(O)cc2O)C3)O1`?
HT1080 IDH1KD tx: -8%; IL-1B inflam inh: 34; TDP1 cell noCPT: inconclusive; DT40 TDP1 CPT: 13µM*; HT1080NT lethal: 0%; uPA surface inh: -11%

Screens: PubChem BioAssay, National Center for Advancing Translational Sciences (NCATS)
